# Experimental data: PubChem BioAssay (NCATS)
# Records with an inconclusive call do not appear. Values without a mark were called inactive. Activity calls are given as the source filed them. The call rests on the fitted dose curve; in most records, active means well fitted inhibition curve with a large enough effect; inconclusive means small, poorly fitted or top-dose-only effect; inactive means flat fitted curve, though single readings scatter.
# Test system: KB-3-1
# Test: Cytotoxic Profiling of Annotated Libraries Using Quantitative High-Throughput Screening (AID 1296008); further: nearly all actives have a fitted effect of over 60% in size
# Conditions: Five cell lines viability, CellTiter-Glo ATP luminescence, 48-72 h; max response: active compounds read low
# Summary of the method: (§1)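 Compounds were pin-transferred onto cells and incubated 48 or 72 hr at 37 degree Celsius, 95% humidity. CellTiter-Glo was added, plates sat 10 min at room temperature, then ATP-coupled luminescence was imaged as the viability read-out.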
# On the % scale 0 is the no-effect control and ±100 the full control effect.
SMILES,outcome,max response
CC(=O)O[C@@H]1[C@@H](OC(=O)/C=C/c2ccccc2)[C@@H](OC(C)=O)[C@H](O[C@H]2[C@@H]3C=CO[C@@H](O[C@@H]4O[C@H](CO)[C@@H](O)[C@H](O)[C@H]4O)[C@@H]3[C@@]3(CO)O[C@@H]23)O[C@H]1C,inactive,–
COc1cccc(C(=O)N2CCN(C(=O)COc3cccc(C)c3)CC2)c1OC,–,-10.9%
C=C[C@H]1C(O[C@@H]2O[C@H](CO)[C@@H](O)[C@H](O)[C@H]2O)OC=C2C(=O)N3CCc4c([nH]c5ccccc45)[C@H]3C[C@H]21 (stereo not given in full),–,3.99%
C/C=C(/COC(=O)/C(C)=C/C)C(=O)OC(CC)c1ccc(OC)c(OC)c1 (stereo not given),–,9.77%
C=C1[C@H](OC(C)=O)[C@H]2[C@@H](OC(C)=O)[C@](C)(OC(C)=O)C[C@]2(OC(C)=O)C(=O)[C@H](C)/C=C/C(C)(C)C(=O)[C@H](OC(=O)C(C)C)[C@H]1OC(C)=O,inactive,–
C=CC(C)(C)C12C=C(OC)C(=O)N3C(C(C)C)C(=O)NC31N(OC)c1ccccc12 (stereo not given),inactive,–
C/C1=C\CC[C@]2(C)O[C@@H]2[C@H](O)[C@H](C(C)C)[C@H](OC(=O)/C=C/c2ccccc2)C1,–,-3.73%
c1ccc(N2CCN(CCc3nn[nH]n3)CC2)cc1,–,7.49%
C=C1CC2C(C)(CCC(=O)O)C(C(C)(C)O)CCC2(C)C2C(=O)OC(C)(C(=O)OC)C(=O)C12C (stereo not given),inactive,–
CC(C)=CCCC1(C)C=Cc2c(c(C)cc3c2[nH]c2ccccc23)O1 (stereo not given),–,6.53%
CC1(C)CC[C@]2(C(=O)O[C@@H]3O[C@H](CO[C@@H]4O[C@H](CO)[C@@H](O)[C@H](O)[C@H]4O[C@@H]4O[C@H](CO)[C@H](O)[C@H](O)[C@H]4O)[C@@H](O)[C@H](O[C@@H]4O[C@H](CO)[C@@H](O)[C@H](O)[C@H]4O)[C@H]3O)CC[C@]3(C)C(=CCC4[C@@]5(C)CC[C@H](O[C@@H]6OC[C@@H](O)[C@H](O)[C@H]6O)[C@@](C)(C(=O)O)C5CC[C@]43C)[C@@H]2C1 (stereo not given in full),–,4.92%

# Test system: NIH3T3
# Test: as above
# Conditions: Five cell lines viability, CellTiter-Glo ATP luminescence, 48-72 h; max response: active compounds read low
# Summary of the method: as §1
row,SMILES,max response
1,C/C(=C\CCC1(C)C2CCC(C2)C1(C)O)C(=O)O (stereo not given),3.29%
2,CC(=O)O[C@@H]1c2c3c(cc(O)c2C(=O)O[C@@H]1C)O[C@@]1(C)[C@@H](O)C[C@H]2C(C)(C)C(=O)C=C[C@]2(C)[C@@H]1C3,-3.36%
3,COc1ccccc1Oc1ccc(N(Cc2cccnc2)S(=O)(=O)CC(F)(F)F)cc1,-1.58%
4,CC(C)C(NC(=O)c1ccc2ccccc2n1)C(=O)NC(CC(=O)O)C(=O)COc1c(F)cccc1F (stereo not given),-0.522%
5,CC(C)=CCC[C@](C)(O)[C@H]1CC[C@]2(C)[C@@H]1[C@H](O)CC1[C@@]3(C)CC[C@H](O)C(C)(C)C3[C@@H](O[C@@H]3O[C@H](CO)[C@@H](O)[C@H](O)[C@H]3O[C@@H]3OC[C@@H](O)[C@H](O)[C@H]3O)C[C@]12C (stereo not given in full),1.41%
6,C=CC[C@]12C[C@@H](OC)C(=O)C(OC)=C1O[C@@H](c1cc(OC)c3c(c1)OCO3)[C@@H]2C,-4.29%
7,CC(C)O[C@@H]1O[C@H](CO)[C@@H](O)[C@H](O)[C@H]1O,4.22%
8,C[C@@H]1CN(Cc2ncccn2)C[C@H]1c1nc2c(cnn2C2CCOCC2)c(=O)[nH]1,-4.05%
9,CN[C@H](CC(C)C)C(=O)N[C@H]1C(=O)N[C@@H](CC(N)=O)C(=O)N[C@H]2C(=O)N[C@H]3C(=O)N[C@H](C(=O)N[C@H](C(=O)O)c4cc(O)cc(O)c4-c4cc3ccc4O)[C@H](O[C@H]3C[C@](C)(N)[C@@H](O)[C@H](C)O3)c3ccc(c(Cl)c3)Oc3cc2cc(c3O[C@@H]2O[C@H](CO)[C@@H](O)[C@H](O)[C@H]2O[C@H]2C[C@](C)(NCc3ccc(-c4ccc(Cl)cc4)cc3)[C@@H](O)[C@H](C)O2)Oc2ccc(cc2Cl)[C@H]1O,1.69%
10,C=C1CC[C@H]2[C@@](C)(CCC(O)[C@@]2(C)CO)[C@@H]1CCC1=CCOC1=O (stereo not given in full),-1.37%
11,CC1CCC2(C=O)C(CO)=CCCC2C1(C)CC(=O)O (stereo not given),-21.3%
12,C=CC1(C)C=C2CCC3C(C)(C)C(O[C@@H]4O[C@@H](CO)[C@H](O)[C@H]4O)CCC3(C)C2CC1O[C@@H]1O[C@H](C)[C@H](O)[C@H](O)[C@H]1O (stereo not given in full),-6.13%
13,C/C(=C\CC[C@@H](C)[C@H]1CC(O)[C@@]2(C)C3CC[C@H]4C(C)(C)[C@@H](OC5OCC(O)C(O)C5OC5OC(CO)C(O)C(O)C5O)CC[C@@]45C[C@@]35CC(O)[C@]12C)C(=O)O (stereo not given in full),-27.1%
14,CC(C)(C)NCCCNC(=O)c1cccc(Br)c1,3.37%
15,CC(=O)OC1C[C@]2(C)C(O)CC(C)=C[C@H](OC(=O)c3ccc(O)cc3)C2[C@]1(O)C(C)C (stereo not given in full),3.62%
16,C=C1CC[C@@H]2[C@](C)(CO[C@@H]3O[C@H](CO)[C@@H](O)[C@H](O)[C@H]3O)[C@H](O)CC[C@@]2(C)[C@@H]1C/C=C1/C(=O)OC[C@H]1O,2.12%
17,COC(=O)/C=C/C12COC(C)(C)C1C(O)C(OC(C)=O)C1(C)C2CCC2(C)C(c3ccoc3)OC(=O)C3OC321 (stereo not given),-16.9%
18,CC1CC(=O)C2=C(CCC3(O)C(O)c4c(O)cccc4C(=O)C23O)C1 (stereo not given),1.72%
19,COC(=O)c1ccccc1O[C@@H]1O[C@H](CO)[C@@H](O)[C@H](O)[C@H]1O[C@@H]1O[C@@H](C)[C@H](O)[C@@H](O)[C@H]1O,0.854%
20,CCc1ccc(Cc2ccc3c(c2)[C@]2(OC3)O[C@H](CO)[C@@H](O)[C@H](O)[C@H]2O)cc1,1.11%

row,SMILES,max response
1,OC[C@H]1O[C@@H](Oc2ccccc2)[C@H](O)[C@@H](O)[C@@H]1O,-2.04%
2,COc1cc2c(cc1OC)CC(=O)N(CCCNC[C@H]1Cc3cc(OC)c(OC)cc31)CC2,-0.121%
3,COc1cc(O)c([C@@H](CC(=O)N2CC(C)CC(C)C2)c2ccc3c(c2)OCO3)c(OC)c1 (stereo not given in full),-1.6%
4,C=CC/C=C\C/C=C\CCCCCCCc1cccc(O)c1C(=O)O,-1.27%
5,Cc1ccc(-c2ccc3c(ccc4sc5c(c43)NC[C@@H](C)NC5=O)n2)cn1,-0.392%
6,C[C@@H]1C(=O)OC[C@H]2C(C(=O)O)=C[C@@H]3CC(C)(C)C[C@]312,4.19%
7,C[C@H]1CC(=O)Nc2cccc(-c3cnn(C(C)(C)C)c3)c2N1,-7.27%
8,COC(=O)C(C)C1CCC2(C)C(=O)C=CC(C)(O)C2C1O (stereo not given),2.97%
9,CC(=O)O[C@@H]1[C@@H](OC(=O)/C=C/c2ccccc2)[C@@H](OC(C)=O)[C@H](O[C@H]2[C@@H]3C=CO[C@@H](O[C@@H]4O[C@H](CO)[C@@H](O)[C@H](O)[C@H]4O)[C@@H]3[C@@]3(CO)O[C@@H]23)O[C@H]1C,-0.931%
10,COc1cccc(C(=O)N2CCN(C(=O)COc3cccc(C)c3)CC2)c1OC,-5.08%
11,C=C[C@H]1C(O[C@@H]2O[C@H](CO)[C@@H](O)[C@H](O)[C@H]2O)OC=C2C(=O)N3CCc4c([nH]c5ccccc45)[C@H]3C[C@H]21 (stereo not given in full),2.76%
12,C/C=C(/COC(=O)/C(C)=C/C)C(=O)OC(CC)c1ccc(OC)c(OC)c1 (stereo not given),1.56%
13,C=C1[C@H](OC(C)=O)[C@H]2[C@@H](OC(C)=O)[C@](C)(OC(C)=O)C[C@]2(OC(C)=O)C(=O)[C@H](C)/C=C/C(C)(C)C(=O)[C@H](OC(=O)C(C)C)[C@H]1OC(C)=O,2.17%
14,C=CC(C)(C)C12C=C(OC)C(=O)N3C(C(C)C)C(=O)NC31N(OC)c1ccccc12 (stereo not given),-14.5%
15,C/C1=C\CC[C@]2(C)O[C@@H]2[C@H](O)[C@H](C(C)C)[C@H](OC(=O)/C=C/c2ccccc2)C1,2.07%
16,c1ccc(N2CCN(CCc3nn[nH]n3)CC2)cc1,1.1%
17,C=C1CC2C(C)(CCC(=O)O)C(C(C)(C)O)CCC2(C)C2C(=O)OC(C)(C(=O)OC)C(=O)C12C (stereo not given),-2.52%
18,CC(C)=CCCC1(C)C=Cc2c(c(C)cc3c2[nH]c2ccccc23)O1 (stereo not given),-4.99%
19,CC1(C)CC[C@]2(C(=O)O[C@@H]3O[C@H](CO[C@@H]4O[C@H](CO)[C@@H](O)[C@H](O)[C@H]4O[C@@H]4O[C@H](CO)[C@H](O)[C@H](O)[C@H]4O)[C@@H](O)[C@H](O[C@@H]4O[C@H](CO)[C@@H](O)[C@H](O)[C@H]4O)[C@H]3O)CC[C@]3(C)C(=CCC4[C@@]5(C)CC[C@H](O[C@@H]6OC[C@@H](O)[C@H](O)[C@H]6O)[C@@](C)(C(=O)O)C5CC[C@]43C)[C@@H]2C1 (stereo not given in full),1%
